# Legend:
# [1] = biological target: Dual specificity protein kinase CLK3 (Homo sapiens) (UniProt P49761); conditions: at 1 µM;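 note: each value is the mean inhibition of CLK3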
# [2] = biological target: Dual specificity tyrosine-phosphorylation-regulated kinase 1A (Homo sapiens) (UniProt Q13627); conditions: at 0.1 µM
# [3] = biological target: Dual specificity tyrosine-phosphorylation-regulated kinase 1A (Homo sapiens) (UniProt Q13627); conditions: at 1 µM
# [4] = biological target: Dual specificity tyrosine-phosphorylation-regulated kinase 1B (Homo sapiens) (UniProt Q9Y463); conditions: at 0.1 µM
# [5] = biological target: Dual specificity tyrosine-phosphorylation-regulated kinase 1B (Homo sapiens) (UniProt Q9Y463); conditions: at 1 µM
# [6] = biological target: T1, Dual specificity tyrosine-phosphorylation-regulated kinase 2 (Homo sapiens) (UniProt Q92630); conditions: at 0.1 µM
# T1 sequence (whole entry): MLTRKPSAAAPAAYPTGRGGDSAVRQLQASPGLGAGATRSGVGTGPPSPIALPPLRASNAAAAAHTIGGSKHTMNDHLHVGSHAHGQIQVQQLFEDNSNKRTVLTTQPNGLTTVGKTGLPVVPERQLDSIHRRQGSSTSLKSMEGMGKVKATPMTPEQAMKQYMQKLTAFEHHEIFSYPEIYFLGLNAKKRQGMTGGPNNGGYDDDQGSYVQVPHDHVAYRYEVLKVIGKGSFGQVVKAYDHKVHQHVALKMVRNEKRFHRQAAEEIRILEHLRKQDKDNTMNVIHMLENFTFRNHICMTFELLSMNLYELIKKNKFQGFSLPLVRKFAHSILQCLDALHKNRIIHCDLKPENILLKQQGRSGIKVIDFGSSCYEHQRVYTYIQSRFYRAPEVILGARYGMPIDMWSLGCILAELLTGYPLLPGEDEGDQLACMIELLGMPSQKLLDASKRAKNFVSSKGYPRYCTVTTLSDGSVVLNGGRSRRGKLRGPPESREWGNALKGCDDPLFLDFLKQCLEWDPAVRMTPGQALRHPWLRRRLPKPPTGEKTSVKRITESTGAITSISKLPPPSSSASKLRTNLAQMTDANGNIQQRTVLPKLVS
# [7] = biological target: T1, Dual specificity tyrosine-phosphorylation-regulated kinase 2 (Homo sapiens); conditions: at 1 µM
# [8] = biological target: Glycogen synthase kinase-3 alpha (Homo sapiens) (UniProt P49840); conditions: at 0.1 µM
# [9] = biological target: Glycogen synthase kinase-3 alpha (Homo sapiens) (UniProt P49840); conditions: at 1 µM
# [10] = biological target: Glycogen synthase kinase-3 beta (Homo sapiens) (UniProt P49841); conditions: at 0.1 µM
# [11] = biological target: Glycogen synthase kinase-3 beta (Homo sapiens) (UniProt P49841); conditions: at 1 µM
# [12] = biological target: Homeodomain-interacting protein kinase 1 (Homo sapiens) (UniProt Q86Z02); conditions: at 0.1 µM
# [13] = biological target: Homeodomain-interacting protein kinase 1 (Homo sapiens) (UniProt Q86Z02); conditions: at 1 µM
# [14] = biological target: T2, Homeodomain-interacting protein kinase 4 (Homo sapiens) (UniProt Q8NE63); conditions: at 0.1 µM
# T2 sequence (whole entry): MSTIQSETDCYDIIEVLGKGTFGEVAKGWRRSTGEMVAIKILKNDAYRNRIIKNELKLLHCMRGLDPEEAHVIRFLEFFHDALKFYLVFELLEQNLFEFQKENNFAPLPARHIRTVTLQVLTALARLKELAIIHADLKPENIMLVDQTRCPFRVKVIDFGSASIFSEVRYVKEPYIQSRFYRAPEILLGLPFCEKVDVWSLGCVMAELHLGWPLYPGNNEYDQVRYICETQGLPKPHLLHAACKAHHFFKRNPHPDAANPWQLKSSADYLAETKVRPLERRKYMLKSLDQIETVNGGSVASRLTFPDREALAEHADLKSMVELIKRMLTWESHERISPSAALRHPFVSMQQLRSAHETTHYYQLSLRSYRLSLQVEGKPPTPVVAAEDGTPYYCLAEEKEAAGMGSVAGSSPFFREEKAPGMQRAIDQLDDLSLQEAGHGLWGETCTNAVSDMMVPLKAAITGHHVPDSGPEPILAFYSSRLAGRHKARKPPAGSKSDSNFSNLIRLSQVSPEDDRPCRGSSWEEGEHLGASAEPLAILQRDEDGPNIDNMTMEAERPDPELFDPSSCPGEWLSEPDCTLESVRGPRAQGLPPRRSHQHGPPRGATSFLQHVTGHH
# [15] = biological target: T2, Homeodomain-interacting protein kinase 4 (Homo sapiens); conditions: at 1 µM
# [16] = biological target: Mitogen-activated protein kinase 9 (Homo sapiens) (UniProt P45984); conditions: at 0.1 µM
# [17] = biological target: Mitogen-activated protein kinase 9 (Homo sapiens) (UniProt P45984); conditions: at 1 µM
# [18] = biological target: Mitogen-activated protein kinase 1 (Homo sapiens) (UniProt P28482); conditions: at 1 µM
# [19] = biological target: Mitogen-activated protein kinase 3 (Homo sapiens) (UniProt P27361); conditions: at 0.1 µM;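 note: each value is a mean inhibition figure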
# [20] = biological target: Mitogen-activated protein kinase 1 (Homo sapiens) (UniProt P28482); conditions: at 0.1 µM
# Chain of Homeodomain-interacting protein kinase 1 (Homo sapiens) (Q86Z02 whole entry, looked up): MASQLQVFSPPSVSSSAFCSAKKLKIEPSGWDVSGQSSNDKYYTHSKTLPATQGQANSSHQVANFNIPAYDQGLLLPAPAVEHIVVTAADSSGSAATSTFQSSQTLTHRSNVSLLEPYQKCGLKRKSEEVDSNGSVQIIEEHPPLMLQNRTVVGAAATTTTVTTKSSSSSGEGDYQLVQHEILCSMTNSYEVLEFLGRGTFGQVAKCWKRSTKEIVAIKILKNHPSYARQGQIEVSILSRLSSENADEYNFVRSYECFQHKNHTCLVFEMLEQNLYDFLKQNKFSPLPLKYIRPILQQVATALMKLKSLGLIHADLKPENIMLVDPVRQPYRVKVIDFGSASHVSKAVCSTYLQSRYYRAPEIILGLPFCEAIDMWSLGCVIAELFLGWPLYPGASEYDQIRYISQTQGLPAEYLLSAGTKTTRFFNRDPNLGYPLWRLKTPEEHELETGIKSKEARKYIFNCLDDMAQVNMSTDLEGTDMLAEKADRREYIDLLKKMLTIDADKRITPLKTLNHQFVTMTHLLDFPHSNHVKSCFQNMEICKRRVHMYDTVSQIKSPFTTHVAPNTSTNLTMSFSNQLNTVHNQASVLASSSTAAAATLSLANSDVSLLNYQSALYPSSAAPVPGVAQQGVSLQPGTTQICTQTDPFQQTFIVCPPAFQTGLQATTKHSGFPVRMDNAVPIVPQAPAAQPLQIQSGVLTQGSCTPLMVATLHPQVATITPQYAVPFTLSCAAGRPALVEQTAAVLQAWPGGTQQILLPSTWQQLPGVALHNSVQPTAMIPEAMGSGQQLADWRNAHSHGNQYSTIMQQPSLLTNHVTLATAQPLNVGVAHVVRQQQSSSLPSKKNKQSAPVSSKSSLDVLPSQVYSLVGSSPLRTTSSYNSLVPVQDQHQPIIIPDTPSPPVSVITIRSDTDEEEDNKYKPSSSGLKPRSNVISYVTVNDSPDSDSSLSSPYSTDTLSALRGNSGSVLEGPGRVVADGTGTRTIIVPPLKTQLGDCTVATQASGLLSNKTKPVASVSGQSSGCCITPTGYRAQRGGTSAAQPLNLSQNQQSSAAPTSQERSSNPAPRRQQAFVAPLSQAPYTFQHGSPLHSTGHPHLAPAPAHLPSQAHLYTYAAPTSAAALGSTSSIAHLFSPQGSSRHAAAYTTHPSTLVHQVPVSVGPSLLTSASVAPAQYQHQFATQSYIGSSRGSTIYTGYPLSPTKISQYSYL
# Chain of Mitogen-activated protein kinase 3 (Homo sapiens) (P27361 whole entry): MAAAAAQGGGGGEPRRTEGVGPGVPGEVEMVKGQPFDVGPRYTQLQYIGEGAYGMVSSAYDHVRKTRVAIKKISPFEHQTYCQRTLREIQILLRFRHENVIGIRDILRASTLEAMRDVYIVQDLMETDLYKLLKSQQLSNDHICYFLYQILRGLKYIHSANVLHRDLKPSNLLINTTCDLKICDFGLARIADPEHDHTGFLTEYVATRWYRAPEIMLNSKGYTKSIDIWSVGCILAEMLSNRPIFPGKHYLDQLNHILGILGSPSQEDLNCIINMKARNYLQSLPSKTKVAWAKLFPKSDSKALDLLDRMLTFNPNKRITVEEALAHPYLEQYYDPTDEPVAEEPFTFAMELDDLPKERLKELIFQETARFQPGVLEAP
# Chain of Mitogen-activated protein kinase 1 (Homo sapiens) (P28482 whole entry): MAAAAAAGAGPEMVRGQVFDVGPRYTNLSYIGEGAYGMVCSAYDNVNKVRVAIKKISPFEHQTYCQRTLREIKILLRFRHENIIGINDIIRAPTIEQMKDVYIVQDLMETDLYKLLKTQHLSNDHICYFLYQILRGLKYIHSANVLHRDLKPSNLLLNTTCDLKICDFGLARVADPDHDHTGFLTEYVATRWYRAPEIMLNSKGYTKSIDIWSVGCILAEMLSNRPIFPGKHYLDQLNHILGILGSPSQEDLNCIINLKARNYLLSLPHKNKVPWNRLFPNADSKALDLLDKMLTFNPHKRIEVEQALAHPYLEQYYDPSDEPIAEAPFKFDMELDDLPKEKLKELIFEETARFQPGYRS
# Chain of Glycogen synthase kinase-3 beta (Homo sapiens) (P49841 whole entry, looked up): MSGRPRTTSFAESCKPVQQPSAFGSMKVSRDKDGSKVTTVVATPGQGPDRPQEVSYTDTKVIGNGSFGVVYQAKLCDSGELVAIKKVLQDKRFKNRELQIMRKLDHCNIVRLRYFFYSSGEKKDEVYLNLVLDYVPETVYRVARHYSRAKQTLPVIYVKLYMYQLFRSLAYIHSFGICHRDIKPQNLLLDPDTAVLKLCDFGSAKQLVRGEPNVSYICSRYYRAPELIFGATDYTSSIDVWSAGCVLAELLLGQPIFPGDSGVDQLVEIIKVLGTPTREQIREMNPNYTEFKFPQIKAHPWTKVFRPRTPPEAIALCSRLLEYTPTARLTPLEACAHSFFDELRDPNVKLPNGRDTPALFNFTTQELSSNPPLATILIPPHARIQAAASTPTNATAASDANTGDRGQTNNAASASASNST
# Chain of Dual specificity tyrosine-phosphorylation-regulated kinase 1B (Homo sapiens) (Q9Y463 whole entry, looked up): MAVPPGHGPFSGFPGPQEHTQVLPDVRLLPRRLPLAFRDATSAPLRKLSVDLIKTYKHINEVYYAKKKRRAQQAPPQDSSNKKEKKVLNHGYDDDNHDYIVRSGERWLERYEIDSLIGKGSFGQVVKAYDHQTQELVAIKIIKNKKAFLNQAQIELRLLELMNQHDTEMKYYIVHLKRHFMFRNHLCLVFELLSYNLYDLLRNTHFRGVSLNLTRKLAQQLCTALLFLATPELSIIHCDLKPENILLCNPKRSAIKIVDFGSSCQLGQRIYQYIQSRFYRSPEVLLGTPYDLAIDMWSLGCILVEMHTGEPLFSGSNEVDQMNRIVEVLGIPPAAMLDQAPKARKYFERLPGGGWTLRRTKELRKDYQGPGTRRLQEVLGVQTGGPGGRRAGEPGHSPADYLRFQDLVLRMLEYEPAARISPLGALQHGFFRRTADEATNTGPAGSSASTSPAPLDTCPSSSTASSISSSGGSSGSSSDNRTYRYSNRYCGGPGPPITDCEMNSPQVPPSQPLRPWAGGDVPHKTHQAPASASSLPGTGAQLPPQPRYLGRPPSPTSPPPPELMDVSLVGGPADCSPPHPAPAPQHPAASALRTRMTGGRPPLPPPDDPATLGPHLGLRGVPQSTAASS
# Chain of Dual specificity protein kinase CLK3 (Homo sapiens) (P49761 whole entry, looked up): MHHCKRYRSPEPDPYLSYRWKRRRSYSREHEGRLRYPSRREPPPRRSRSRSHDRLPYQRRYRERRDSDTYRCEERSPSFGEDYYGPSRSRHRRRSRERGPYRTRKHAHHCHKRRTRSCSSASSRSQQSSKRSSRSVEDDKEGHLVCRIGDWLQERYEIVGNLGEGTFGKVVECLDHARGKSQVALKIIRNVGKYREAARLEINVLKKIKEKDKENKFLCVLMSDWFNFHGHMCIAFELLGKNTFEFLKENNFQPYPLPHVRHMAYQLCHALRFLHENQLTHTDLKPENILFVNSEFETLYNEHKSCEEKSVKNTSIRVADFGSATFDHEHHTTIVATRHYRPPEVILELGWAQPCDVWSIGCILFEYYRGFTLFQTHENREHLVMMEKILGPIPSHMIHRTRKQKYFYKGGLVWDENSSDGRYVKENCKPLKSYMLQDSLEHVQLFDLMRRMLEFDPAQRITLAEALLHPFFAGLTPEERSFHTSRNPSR
# Chain of Glycogen synthase kinase-3 alpha (Homo sapiens) (P49840 2-483 limits assumed): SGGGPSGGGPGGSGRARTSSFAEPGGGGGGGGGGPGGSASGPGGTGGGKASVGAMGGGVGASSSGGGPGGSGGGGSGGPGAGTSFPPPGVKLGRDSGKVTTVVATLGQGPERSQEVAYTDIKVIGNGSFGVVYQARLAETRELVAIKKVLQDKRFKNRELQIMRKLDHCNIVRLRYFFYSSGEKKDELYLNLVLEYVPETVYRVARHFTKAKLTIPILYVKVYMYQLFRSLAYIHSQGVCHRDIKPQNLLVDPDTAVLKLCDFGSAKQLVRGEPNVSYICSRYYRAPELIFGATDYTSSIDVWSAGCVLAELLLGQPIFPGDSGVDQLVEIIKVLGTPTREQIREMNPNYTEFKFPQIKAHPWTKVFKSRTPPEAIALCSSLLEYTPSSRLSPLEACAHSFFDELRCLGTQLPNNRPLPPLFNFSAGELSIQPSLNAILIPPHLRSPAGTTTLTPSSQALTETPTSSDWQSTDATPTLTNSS
# Chain of Mitogen-activated protein kinase 9 (Homo sapiens) (P45984 whole entry, looked up): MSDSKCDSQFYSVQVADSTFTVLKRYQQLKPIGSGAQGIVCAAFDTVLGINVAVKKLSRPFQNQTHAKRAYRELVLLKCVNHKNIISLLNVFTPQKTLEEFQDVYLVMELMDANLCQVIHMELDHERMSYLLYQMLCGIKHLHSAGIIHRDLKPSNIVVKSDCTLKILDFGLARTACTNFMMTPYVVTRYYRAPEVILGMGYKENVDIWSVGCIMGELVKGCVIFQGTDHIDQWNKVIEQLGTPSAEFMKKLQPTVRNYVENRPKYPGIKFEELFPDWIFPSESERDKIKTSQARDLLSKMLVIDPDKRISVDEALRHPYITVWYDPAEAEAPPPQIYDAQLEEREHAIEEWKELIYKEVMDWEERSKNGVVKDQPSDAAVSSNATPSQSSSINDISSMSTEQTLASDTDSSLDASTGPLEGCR
Structure (SMILES),inhibition [1],inhibition [2],inhibition [3],inhibition [4],inhibition [5],inhibition [6],inhibition [7],inhibition [8],inhibition [9],inhibition [10],inhibition [11],inhibition [12],inhibition [13],inhibition [14],inhibition [15],inhibition [16],inhibition [17],inhibition [18],inhibition [19],inhibition [20]
Nc1nccc(-c2c(-c3ccc(F)cc3)ncn2C2CCC(O)CC2)n1 (stereo unspecified),3.28%,2.86%,5.97%,3.71%,5.6%,-1.97%,-2.78%,0.95%,5.67%,1.63%,14.1%,2.2%,4%,1.22%,3.26%,9.42%,53.3%,-2.72%,-0.59%,
CCC(=O)Nc1ccc(C)c(-c2ccc(C(=O)NCC3CC3)cc2)c1,-0.21%,1.98%,3.18%,-0.71%,0.18%,3.11%,2.91%,1.84%,3.42%,0.54%,2.31%,-3.16%,-2.43%,0.11%,0.55%,2.92%,4.2%,4.25%,2.94%,4.32%
Clc1ccc(CNc2nccc(-c3cnn4ncccc34)n2)cc1,6.69%,16%,58%,28.6%,74.2%,0.77%,7.51%,2.42%,9.8%,2.82%,11.6%,14.8%,57.9%,11.9%,49%,3.52%,5.1%,3.23%,3.04%,4.19%
FC(F)(F)c1cccc(Nc2nccc(-c3cnn4nc(-c5ccccc5)ccc34)n2)c1,6.92%,1.59%,8.11%,0.33%,8.12%,1.14%,0.09%,23.5%,67.8%,,,7.68%,51.8%,6.64%,35.8%,-0.53%,-1.92%,3.46%,0.87%,4.13%
CN1CCN(CCCNc2nc3ccc(Oc4ccc(NC(=O)Nc5cc(C(F)(F)F)ccc5F)cc4)cc3[nH]2)CC1,-3.62%,-4.06%,-2.54%,-2.52%,-2.58%,0.8%,-0.19%,-2.85%,0.59%,-2.95%,-1.5%,-6.94%,-3.43%,6.45%,40.6%,3.11%,8.71%,0.12%,1.55%,1.47%
Cc1ccc(NC(=O)c2ccoc2)cc1-c1ccc(C(=O)NCC2CC2)cc1,0.49%,2.62%,3.4%,-0.58%,2.65%,1.99%,0.34%,11%,0.83%,6.09%,-0.68%,-3.48%,0.37%,0.84%,0.22%,3.16%,2.57%,3.37%,2.67%,3.2%
NS(=O)(=O)c1ccc(Nc2cc(-c3ccc(O)c(F)c3)n[nH]2)cc1,2.65%,1.28%,4.89%,2.64%,5.44%,-2.19%,3.75%,1.79%,23.5%,4.44%,38%,0.97%,16.1%,1.96%,10.4%,-1.59%,2.43%,-4.87%,-1.57%,
Fc1ccc(-c2ncn(C3CCNCC3)c2-c2ccnc(Oc3ccc4c(c3)OCO4)n2)cc1,-2.27%,3.17%,4.78%,-1.37%,0.33%,3.24%,3.38%,2.07%,5.18%,2.71%,4.03%,1.02%,5.62%,4.86%,7.7%,,,11.4%,5.84%,7.64%
NC(=O)Cc1ccccc1Oc1nccc(-c2c(-c3ccc(F)cc3)ncn2C2CCNCC2)n1,1.79%,4.01%,5.44%,2.79%,3.43%,2.28%,3.74%,1.87%,3.05%,-0.25%,1.98%,0.04%,-0.28%,1.66%,3.18%,,,4.48%,1.47%,0.51%
CCc1ccc(Oc2nccc(-c3c(-c4ccc(F)cc4)ncn3C3CCNCC3)n2)cc1,0.51%,0.92%,1.59%,-0.38%,1.04%,4.87%,4.71%,3.69%,7.13%,2.44%,7.29%,-2.3%,1.77%,0.48%,2.99%,,,11.6%,5.92%,6.77%
O=C(Nc1n[nH]c2cc(-c3ccccc3)ccc12)C1CC1,2.33%,5.04%,6.14%,1.94%,3.5%,2.82%,4.68%,6.53%,32.7%,,,0.47%,0.72%,1.87%,3.44%,6.25%,7.19%,6.01%,4.31%,2.48%
NCc1ccc(-n2c(-c3nonc3N)nc3cnccc32)cc1,3.13%,8.53%,37.5%,5.66%,36.4%,3.41%,4.54%,25.6%,67%,18.1%,60.1%,1.51%,9.18%,0.98%,5.32%,7.98%,6.05%,8.32%,4.41%,6.45%
O=C(Nc1n[nH]c2nc(-c3ccc(O)cc3)c(Br)cc12)C1CC1,8.39%,17.6%,55.5%,33.2%,71.7%,12.4%,53.3%,82.8%,85.7%,,,14.7%,58%,2.65%,10.4%,12.2%,19.4%,10.1%,5.33%,5.75%
CN(C)CCOc1ccc(-c2cc(-c3ccc4c(c3)CCC4=NO)c(-c3ccncc3)o2)cc1,1.91%,-1.28%,0.21%,-1.57%,-1.47%,-1.36%,-2.61%,-0.52%,-0.36%,-0.79%,0.28%,-5.92%,2.06%,0.15%,2.98%,-1.3%,3.02%,0.91%,-1.4%,-0.58%
